This is one part of a sample in which hits are shown more often than they occur.
Tgondii IFNg = inhibitors of Toxoplasma gondii growth with IFN-gamma; Toxoplasma gondii growth in IFN-gamma-treated host cells; stronger effect = lower value; activity change, negative = inhibition, % (no concentration beside the values); actives 3.8% (n = 69,000); in the data active = activity change below about -70%, passing the limit was not always enough;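 note: host cells are HeLa cells infected with Toxoplasma gondii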
An asterisk follows results filed as active; ! = not confirmed by another sample.

For O=C(Sc1ccc(Cl)cc1)c1cccnc1Oc1ccccc1 the results were Tgondii IFNg -102*.
`COCc1nc(NCc2ccc(Cl)c(Cl)c2)c2cnn(C)c2n1` gave Tgondii IFNg -25.
For Cc1cccc(C(=O)Nc2nc(-c3ccccc3)c(-c3ccccc3)s2)c1 the results were Tgondii IFNg -72*.
Cc1ccc(Nc2nc(Nc3ccc(C)cc3)nc(Sc3nncn3C)n2)cc1 was read as Tgondii IFNg -75*.
CN(c1cncc(C(=O)N2CCN(c3cccc(Cl)c3)CC2)c1)S(=O)(=O)c1ccccc1 was read as Tgondii IFNg -15.
For O=C(Cn1cncn1)N1C[C@H]2CC=CC[C@H]2C1 the results were Tgondii IFNg 7.
Screening CCCC(=O)Nc1ccc2c(c1)C(=O)N(C)C[C@@H](OC)[C@H](C)CN(C(=O)c1ccccn1)[C@H](C)CO2 returned Tgondii IFNg 4.
`c1coc(CN2CCc3ncnc(C4CC4)c3CC2)c1` gave Tgondii IFNg 32.
`CCN(CC)C(=O)CSc1nnc(-c2ccccn2)n1-c1ccc(Cl)cc1` gave Tgondii IFNg -27.
For Cc1cc(C)cc(NC(=O)N2CCC3(CC2)Nc2cc(F)ccc2-n2cccc23)c1 the results were Tgondii IFNg 162.
For O=C(NCC1COc2ccccc2O1)Nc1csc2ccccc12 (stereo not given) the results were Tgondii IFNg -90*.
`COc1ccc(CNC(=O)N(Cc2ccncc2)C2CCN(C)CC2)cc1` gave Tgondii IFNg 2.
For COc1ccccc1C(=O)Nc1ccc(-c2nc(-c3ccc(C)cc3)co2)cc1 the results were Tgondii IFNg -55.
COc1ccc(-c2cc(F)c(OC)c(F)c2)cn1 was read as Tgondii IFNg -9.
COc1ccc(-c2nc(NCCN3CCC(C)CC3)c3ccccc3n2)cc1 was read as Tgondii IFNg -57.
`CC(=O)NCc1cnc(C2CCCN2CC(=O)Nc2nccs2)cc1C(F)(F)F` (stereo not given) gave Tgondii IFNg -12.
`Oc1c(I)cc(I)c2cccnc12` gave Tgondii IFNg -76*!.
`CC(c1ccon1)N(C)C(=O)C1(Oc2ccc(Cl)cc2)CCNCC1` (stereo not given) gave Tgondii IFNg -8.
`Cc1nnc(SCC(=O)N2CCCN(C)C3(CCN(C)CC3)C2)s1` gave Tgondii IFNg -1.
Screening CCCS(=O)(=O)c1ccc2nc(NC(=O)OC)[nH]c2c1 returned Tgondii IFNg -47.
For COc1cccc(CN2C[C@H]3COC[C@@]3(CNC(=O)CC3CC3)C2)c1 the results were Tgondii IFNg 0.
Screening CCc1cc(C(=O)Nc2ccc3c(c2)N(S(C)(=O)=O)CCC3)c2c(C)noc2n1 returned Tgondii IFNg -11.
Screening CN(C)c1ccc(C(=C2C=CC(=[N+](C)C)C=C2)c2ccc(N(C)C)cc2)cc1 returned Tgondii IFNg -81*.
Screening COCC1(C(=O)Nc2cccc(NC(=O)c3ccccc3OC)c2)CCC1 returned Tgondii IFNg -2.
For CCN(CC)c1ncnc2c1cnn2CC(=O)NCc1ccc2c(c1)OCO2 the results were Tgondii IFNg -64.
Screening CSc1nsc(NC(=O)OCc2ccc(Cl)cc2)n1 returned Tgondii IFNg 12.
`Cc1cccc(-c2nnc(-c3nc(NC4CCS(=O)(=O)C4)c4ccccc4n3)o2)c1` (stereo not given) gave Tgondii IFNg -96*.
Screening COc1ccc(-n2c(C)c([N+](=O)[O-])c3ccc(O)cc32)cc1 returned Tgondii IFNg -77*.
`COc1ccc(C(N)=O)cc1-c1ccc(S(C)(=O)=O)cc1` gave Tgondii IFNg 5.
For CC(=O)c1cc(CN2CCC3(CC2)N=C(c2ccccn2)NC3=O)cs1 the results were Tgondii IFNg 10.
CSc1ccc(-c2noc(-c3c(O)c4ccc(F)cc4n(C)c3=O)n2)cc1 was read as Tgondii IFNg 140.
For COc1ccccc1CNC(=O)CC1N=C2c3ccccc3N=C(SCc3ccccc3F)N2C1=O (stereo not given) the results were Tgondii IFNg -4.
Screening CN(Cc1ccccc1)C(=O)c1cc2cccnc2n(Cc2ccc(F)cc2)c1=O returned Tgondii IFNg -20.
Screening Cc1noc(C)c1CN1CCc2cc(C(=O)NC(C)C)c(N(C)C)nc2CC1 returned Tgondii IFNg -33.
For Cc1ccc2c(CC(=O)NCCC3CN(C)CCO3)coc2c1 (stereo not given) the results were Tgondii IFNg 0.
CNC(=S)Sc1ccc(F)cc1F was read as Tgondii IFNg 38.
COC(=O)c1c(NCc2ccc(SC)cc2)c2cccc(Cl)c2[nH]c1=O was read as Tgondii IFNg -79*.
Screening CN1C(=O)C2(CCCN(CCCc3cccnc3)C2)c2ccccc21 (stereo not given) returned Tgondii IFNg 10.
For COc1ccc(C2(CNS(=O)(=O)c3ccccc3)CCCC2)cc1OC the results were Tgondii IFNg -12.
COc1ccc(CNC(=O)c2nc3c(s2)CCN(C(C)=O)CC3)cc1 was read as Tgondii IFNg -11.
Screening CCC(=O)Nc1ccc(C)cc1-c1c(Cl)cccc1OC returned Tgondii IFNg 4.
For C=CCN1CCN(C(C)C)C(=O)C12CCN(Cc1cncn1C)C2 (stereo not given) the results were Tgondii IFNg -4.
For Cc1ccc(-c2nnc(-c3nc(NCc4ccc(F)cc4)c4ccccc4n3)o2)cc1 the results were Tgondii IFNg 15.
CCCSCCCNc1nc(-c2nnc(-c3cccc(C)c3)o2)nc2ccccc12 was read as Tgondii IFNg -107*.
`Cn1cc(CN2CCCC3(COCCN(c4cccc(C#N)c4)C3)C2)cn1` (stereo not given) gave Tgondii IFNg -30.
`CN1C(=O)C(CCC(=O)O)c2ccccc21` (stereo not given) gave Tgondii IFNg 27.
For O=C(Cn1c(=O)cc(C(=O)N2CCCC2)c2ccccc21)Nc1ccc(Br)cc1F the results were Tgondii IFNg 12.
For Cc1cccc(-c2nnc(-c3nc(N4CCCCC4C)c4ccccc4n3)o2)c1 (stereo not given) the results were Tgondii IFNg 27.
COc1ccc(CNC(=O)c2nc(N(C)C)c3cnn(C)c3n2)cc1 was read as Tgondii IFNg -17.
CCOc1ccc(-c2nc(Cn3nnc(C(=O)Nc4cc(C)ccc4C)c3C)c(C)o2)cc1 was read as Tgondii IFNg 34.
`C=CCNC(=O)c1ccc(-c2ccc(F)c(CO)c2)o1` gave Tgondii IFNg 45.
Screening Cc1nc(CN(C)C(=O)c2cccc(CC3CCNCC3)c2)no1 returned Tgondii IFNg -7.
Screening Cc1cccc(NC(=O)c2cc(-c3cnc(N4CCOCC4)nc3)cn2CC2CC2)c1 returned Tgondii IFNg -80*.
Screening CSc1cc(-c2ccc(Cl)cc2)[nH]c(=O)c1C#N returned Tgondii IFNg 56.
`CCn1ccc2cc(S(=O)(=O)N3CCC(C(=O)NCCCN4CCCC4=O)CC3)ccc21` gave Tgondii IFNg 35.
For Cc1oc(C2CCN(C(=O)Cc3ccccc3F)CC2)nc1C(=O)N1CCCC1 the results were Tgondii IFNg -42.
Screening Cc1nc(Nc2n[nH]c3c2CN(C(=O)N[C@H](CN(C)C)c2ccccc2)C3(C)C)c2sccc2n1 returned Tgondii IFNg -75*.

Screens deposited in PubChem BioAssay by Broad Institute.
